Measured values published in PubChem BioAssay (NCI).
Where “and” joins values, the source holds several entries; their conditions need not be identical. Equal values may be shown once. This is part of a sample that, as a whole, favours compounds with a hit. Of some 83,000 tested, about 20% had one in any assay.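 Cell lines were cultured in 96-well plates, exposed to a single compound concentration, and assessed for percent growth 48 hours later.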 Calls of active or inactive are those of the source. Rule for the calls: active = growth percent below 10; inactive = the rest.

System: MDA-MB-468 breast
Experiment: NCI-60 one-dose screen, 48 h (100 = growth as untreated, 0 = no growth, -100 = all killed)
Settings: 10 µM unless noted

| SMILES | growth |
| --- | --- |
| Cc1ccc(S(=O)(=O)N2CCc3ccc(O)c4c3C2Cc2cc(Cl)ccc2-4)cc1 (stereo not given) | 53.9% (inactive) |
| COc1cc(C2CC(c3cccc(Nc4ccncc4)c3)=Nc3c(N)ncnc3N2)cc(OC)c1OC (stereo not given) | 47.6% (inactive) |
| CC1=NOCC(=O)N1 | 95.9% (inactive) |
| Cc1cc(NN=C(c2ccc(O)cc2)c2ccc(O)cc2)c([N+](=O)[O-])cc1[N+](=O)[O-] | 92.8% (inactive) |
| CCOc1ccc(NC(=O)c2cc(OC)c(OC)c(OC)c2)cc1 | 8.51% (active) |
| CCOC(=O)c1c2c(n3ccc(NC(=O)CCN4CCOCC4)cc13)C(=O)c1ncccc1C2=O | 49.7% (inactive) |
| CC(=O)c1ccc(Nc2nc(C(C)=O)c(C)s2)cc1 | 94.5% (inactive) |
| NC(=O)SCC(=O)Nc1ccccc1-c1ccccc1 | 99.9% (inactive) |
| Cc1ccc(CNc2ccc3nc(CCC4CCCCC4)[nH]c3c2)cc1 | -13.2% (active) |
| C=CCOC(=O)C1=C(C)N(CC)C(=O)N(CC)C1c1c(Cl)n(C)c2ccccc12 (stereo not given) | 98.2% (inactive) |
| ClCc1c(Cl)c(Cl)c(Cl)c(CCl)c1Cl | -74% (active) |
| N#CC1c2ccccc2-c2ccccc2N1C(=O)c1ccccc1 (stereo not given) | 32.9% (inactive) |
| CCN(CC)CC(C)Nc1ccc(C)c2sc3ccccc3c(=O)c12 (stereo not given) | 57.7% (inactive) |
| CCCCCN(CCCCC)CCCCCCCCN1CCCc2ccccc21 | 99.9% (inactive) |
| Clc1ccc(C2=Nc3cccc4cccc(c34)N2)cc1Cl | -43.8% (active) |
| CCN(CC)CCN1C(=O)c2c(c(C)c3c(oc4ccc(O)cc43)c2C)C1=O | 47.5% (inactive) |
| CC(=O)OCC1OC(OC(C)=O)C(OC(C)=O)C(OC(C)=O)C1OC(C)=O (stereo not given) | 95.5% (inactive) and 108% (inactive) |
| CCOC(=O)C(Cc1ccccc1)n1c(O)c(C=Nc2ccc(C(=O)OCCN(CC)CC)cc2)sc1=O (stereo not given) | 82.6% (inactive) |
| CN=S(=O)(NC(=O)c1ccc(Cl)cc1Cl)c1ccc(Br)s1 (stereo not given) | 88.3% (inactive) |
| O=c1oc2ccc(F)cc2c(=O)n1-c1ccc(Cl)cc1F | -1.59% (active) |

| SMILES | growth |
| --- | --- |
| O=[N+]([O-])c1ccc(N/N=C\c2cc(Cl)ccc2O)nc1 | -2.47% (active) |
| COc1cccc(/C=C/C(=O)/C=C(/C=C/c2cccc(OC)c2OC)OB(F)F)c1OC | 52.7% (inactive) |
| COc1ccc(/C=C/c2nc(Nc3ccc(S(=O)(=O)Nc4nc(C)cc(C)n4)cc3)c3ccccc3n2)cc1 | 24% (inactive) |
| COc1ccccc1N(C(C)=O)C1=C(Cl)C(=O)c2ccccc2C1=O | -92.8% (active) |
| CCOC(=N)c1ccc(C(=N)OCC)cc1 | 106% (inactive) |
| Cc1cccc(C[C@H](NC(=O)Nc2ccc(Cl)cc2F)C(=O)N[C@@H]2C(=O)N3C[C@H](O)C[C@H]3C(=O)N3CCCC[C@H]3C(=O)N[C@@H](C)C(=O)N3C[C@H](C)C[C@H]3C(=O)O[C@H]2C)c1 | -7.94% (active) |
| C[C@H](c1nc2ccc(N)cc2[nH]1)[C@H]1CC[C@H]2[C@@H]3CCC4=CC(=O)CC[C@]4(C)[C@H]3CC[C@]12C | 68.1% (inactive) |
| CCOc1cccc(Nc2nc(N)nc3[nH]c4ccc(O)cc4c23)c1 | 8.38% (active) |
| C[n+]1c(-c2ccccc2)c2cc(N)ccc2c2ccccc21 | -15.4% (active) |
| CO[C@]12C=C/C(=C(/C(=O)OCc3cccnc3)C(=O)CCCCCCCC[C@@]3(OC)C=C/C(=C(/C(=O)OCc4cccnc4)C(=O)CCCCCCCC1)O3)O2 | -4.86% (active) |
| c1ccc(-c2cn3c(ccc4ccccc43)n2)cc1 | 30.6% (inactive) |
| Nc1nc(Nc2ccccc2SSc2ccccc2Nc2nc(N)nc(-c3cccc(Cl)c3)n2)nc(-c2cccc(Cl)c2)n1 | 95.3% (inactive) |
| Cc1ccc(C2=C/C(=C/c3ccc(Br)cc3)C(=O)N2CCc2ccc(S(N)(=O)=O)cc2)cc1 | 92.7% (inactive) |
| O=C1C(Cl)=C(Nc2ccccc2)C(=O)c2ccccc21 | -77.8% (active) |
| CCCCCC(=C/c1ccccc1)/C=N/N=C(N)N | -87.4% (active) |
| CCC(=O)Oc1ccc(-c2ccccc2)cc1Br | 98.4% (inactive) |
| COc1ccc(-c2nn(-c3ccc(NC(=O)c4cc(C(F)(F)F)cc(C(F)(F)F)c4)cc3)cc2-c2ccncc2)cc1Cl | 77.1% (inactive) |
| COc1ccc(-c2cc(-c3ccc(Cl)cc3)c(C#N)c(=O)n2Cc2ccc(C(=O)O)cc2)cc1 | 73.7% (inactive) |
| O=C1/C(=C/c2ccc(Cl)cc2)SC(=S)N1CCc1ccc(O)cc1 | 73.1% (inactive) |
| COc1ccc(N2CCC(=S)NC2=S)cc1 | 97.7% (inactive) |
